Measurements taken from PubChem BioAssay AID1942 (Johns Hopkins Ion Channel Center, 2009).
The campaign covered roughly 2,400 compounds. About 580 (24%) were called active. A selection follows. Values without a mark were called inactive.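 Rule for the calls: active = activity change at or above the mean plus 3 SD of buffer wells without dofetilide, per plate; inactive = the rest.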

The molecules below were run against Potassium voltage-gated channel subfamily KQT member 2 (Rattus norvegicus) (UniProt O88943) (assay: KCNQ2 potentiation in CHO cells – cell-based, FluxOR thallium flux, counter-screen for hERG block protector project, confirmation (AID 1942;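 note: normalized value minus buffer-control mean plus three SD of buffer wells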)). Settings: FluxOR thallium flux fluorescence, at 10 µM, hits give high values.
Potassium voltage-gated channel subfamily KQT member 2 (Rattus norvegicus), sequence (O88943 whole entry, looked up): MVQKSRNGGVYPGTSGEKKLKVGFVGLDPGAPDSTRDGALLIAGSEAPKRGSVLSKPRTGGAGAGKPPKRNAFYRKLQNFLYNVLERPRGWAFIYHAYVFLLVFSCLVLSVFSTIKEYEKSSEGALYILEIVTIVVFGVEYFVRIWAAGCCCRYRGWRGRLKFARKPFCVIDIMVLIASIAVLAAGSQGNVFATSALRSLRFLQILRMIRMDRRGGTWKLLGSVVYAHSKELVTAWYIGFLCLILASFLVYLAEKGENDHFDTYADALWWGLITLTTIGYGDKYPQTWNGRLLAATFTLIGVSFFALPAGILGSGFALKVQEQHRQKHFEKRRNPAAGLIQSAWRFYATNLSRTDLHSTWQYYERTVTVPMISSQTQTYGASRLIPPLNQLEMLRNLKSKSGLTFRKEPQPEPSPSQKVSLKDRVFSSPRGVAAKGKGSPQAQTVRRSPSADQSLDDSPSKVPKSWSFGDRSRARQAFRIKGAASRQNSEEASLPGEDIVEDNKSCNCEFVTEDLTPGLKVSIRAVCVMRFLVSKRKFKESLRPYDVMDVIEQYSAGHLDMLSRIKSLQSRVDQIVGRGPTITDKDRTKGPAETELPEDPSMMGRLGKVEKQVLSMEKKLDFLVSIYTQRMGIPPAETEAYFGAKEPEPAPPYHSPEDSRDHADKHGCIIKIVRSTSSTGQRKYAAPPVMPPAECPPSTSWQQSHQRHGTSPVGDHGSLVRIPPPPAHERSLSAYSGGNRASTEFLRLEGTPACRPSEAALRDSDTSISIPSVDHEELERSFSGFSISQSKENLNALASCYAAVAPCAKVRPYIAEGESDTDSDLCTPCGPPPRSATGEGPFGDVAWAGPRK

Row | SMILES | activity change, less the hit threshold
1 | Cc1ccc(NC(=O)CN2C(=O)S/C(=C\c3ccc(-c4cccc(C(=O)O)c4C)o3)C2=O)cc1 | -27%
2 | O=c1c([N+](=O)[O-])c(N2CCCCC2)c2ccccc2n1-c1ccccc1 | -20.7%
3 | CCc1nnc(NC(=O)CSc2nc(-c3ccccc3)cc(-c3ccc(OC)cc3)c2C#N)s1 | -24.2%
4 | O=C(CN1C(=O)c2cccc3cccc1c23)Nc1cccnc1 | -28.6%
5 | Nc1cc(-c2ccc(Br)cc2)[nH]n1 | -23.7%
6 | COc1ccccc1CNC(=O)CCCC(=O)n1ncc2cc(C)ccc21 | -14.9%
7 | CC(C)=CCCC1=CCC2C(=O)NNC(=O)C2C1 (stereo not drawn) | -15.8%
8 | COc1ccc(/C=C/C(=O)Nc2ccccc2C(=O)O)cc1 | -2.2%
9 | COC(=O)C1CCCN1C(=O)COc1ccc(Cl)cc1Br (stereo not drawn) | 8.6% (active)
10 | O=C(N/N=C/C(Cl)=C/c1ccc([N+](=O)[O-])cc1)C(=O)Nc1ccc(C(=O)O)cc1 | -18.4%
11 | Cc1ccc(CN2CCN(CC(=O)NC(C)c3ccc4c(c3)OCCO4)C2=O)cc1 (stereo not drawn) | 16.9% (active)
12 | Cc1cccc(C(=O)NC(=S)N2CCc3ccccc3C2)c1 | 20.8% (active)
13 | O=C(C1CCN(S(=O)(=O)c2cc(Cl)ccc2Cl)CC1)N1CCOCC1 | -26%
14 | O=C(NC(=S)Nc1cccc(Cl)c1N1CCOCC1)c1cccs1 | -17%
15 | O=C(Nc1cc(Cl)ccc1O)C1CC(c2ccccc2Cl)=NO1 (stereo not drawn) | -19.1%
16 | Cc1c(-c2ccccc2)sc2nc[nH]c(=S)c12 | 43.6% (active)
17 | Cc1ccc(C(=C2C3C=CC2C2C(=O)NC(=O)C32)c2ccc(C)cc2)cc1 (stereo not drawn) | -17.1%
18 | O=C(NC(=S)N1CCCc2ccccc21)c1ccc([N+](=O)[O-])cc1 | 15.1% (active)
19 | CCOC(=O)N1CCN(c2c(-c3ccc(C)c(C)c3)c(=O)c2=O)CC1 | -10.9%
20 | COc1cc(C2C(C#N)=C(N)Oc3c2ccc2ccccc32)ccc1OCC(=O)Nc1ccc(C)cc1 (stereo not drawn) | -15.1%
21 | Cc1nn(Cc2ccccc2)c2c1C(c1cccnc1)C(C#N)=C(N)O2 (stereo not drawn) | -10.8%
22 | Cc1ccc(-c2nc3ccc(Cl)cc3c(=O)n2O)cc1 | 104% (active)
23 | CC(C)Oc1ccccc1C1(c2ccccc2)NC(=O)NC1=O (stereo not drawn) | -22.4%
24 | CCCCN1C(=O)/C(=C2/Sc3ccc(Cl)cc3N2CC)SC1=S | -27.6%

Row | SMILES | activity change, less the hit threshold
25 | C/C(=N\NC(=O)c1ccc(Cl)cc1)c1ccc(Br)s1 | -6.9%
26 | O=C(O)CSCc1c(F)cccc1Cl | -31.3%
27 | Cc1cc(=S)nc(-c2ccccn2)[nH]1 | -4.4%
28 | Cc1cc(C)c(-c2cc(NC(=O)COC(=O)c3ccc(NC(=O)CC#N)cc3)n(-c3ccccc3)n2)cc1C | -22.1%
29 | O=C(O)c1cccc(C(=O)Nc2cccc(NC(=O)C3CCCO3)c2)c1 (stereo not drawn) | -21.4%
30 | O=c1oc2ccccc2c2c1nc(C(F)(F)F)n2-c1ccccc1 | -18.1%
31 | CCOC(=O)C1=C(N)Oc2cc(O)ccc2C1c1cccnc1 (stereo not drawn) | -24.7%
32 | CCn1c(SCC(=O)NC(=O)NCc2ccco2)nc2sc(C)c(C)c2c1=O | 19.7% (active)
33 | COc1cccc(C(=O)NNC(=O)C(=O)Nc2cccc3ccccc23)c1 | 59.7% (active)
34 | S=c1[nH]nc(-c2ccco2)n1/N=C/C(Cl)=C/c1ccccc1 | -17.6%
35 | Nc1cccc2c1C(=O)N(CC(=O)NC13CC4CC(CC(C4)C1)C3)C2=O | -18.4%
36 | Fc1ccc(-n2cc(-c3ccccc3)c3c(=S)nc[nH]c32)cc1 | -9.7%
37 | O=C(O)CCCn1cc(NC(=O)COc2ccc(F)cc2)cn1 | -25.3%
38 | CCc1nnc(NC(=O)COc2ccc([N+](=O)[O-])cc2)s1 | -12.5%
39 | Cc1ccccc1-c1nnn(CC(=O)NCc2ccc3c(c2)OCO3)n1 | -24.5%
40 | Oc1ccc(Br)cc1-c1n[nH]c(=S)n1Cc1ccccc1 | -4.7%
41 | O=c1c(-c2ccc(Cl)cc2)[n+]([O-])c2ccccc2n1O | 92.9% (active)
42 | COC(=O)CNC(=S)NC(=O)c1ccc(C(C)(C)C)cc1 | -13%
43 | C=CCn1c(O)c(N=NC(=S)Nc2ccc(OC)cc2)c2ccccc21 | 25% (active)
44 | Cn1cc(/C=C2\SC(=O)NC2=S)c2ccccc21 | -17.7%
45 | CCOC(=O)CN1C(=O)SC(Nc2ccc(C)cc2)C1=O (stereo not drawn) | -7%
46 | Cc1cc(=O)[nH]c(SCC(=O)Nc2ccccc2C#N)c1C#N | -14.5%
47 | C/C(=N\NC(=O)c1ccoc1C)c1cccc2ccccc12 | 55% (active)
48 | Cc1cc(C)c(S(=O)(=O)NCc2ccccn2)c(C)c1 | -18.8%
